# Measured values: the supplement of paper PMC6522484
# ± gives the standard deviation of the averaged measurements.
# Experiments:
# DLD1 [1] = assay: cell viability (CellTiter-Glo) relative to plate median (fraction of plate median); higher = more viable cells; conditions: 5 µM; treatment time 24 h; reporter: 7TFP
# Summary of the method: (§1)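 Stable lentiviral TCF/Wnt firefly luciferase reporters (7TFP or TCF4/Wnt) were present in the colorectal cancer cell lines used. These cells received library compounds at a final 5 µM for 24 h, and parallel plates were read for firefly luciferase or CellTiterGlo luminescence. Each well was normalised to the plate median, and the value reported is the mean of two independent replicates.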
# HCT116 = assay: as above; conditions: 5 µM; treatment time 24 h; reporter: TCF4/Wnt
# Summary of the method: as §1
# SW480 [2] = assay: as above; conditions: 5 µM; treatment time 24 h; reporter: 7TFP
# Summary of the method: as §1
# DLD1 [3] = assay: TCF/Wnt firefly luciferase reporter signal relative to plate median (fraction of plate median); higher = higher Wnt reporter signal; conditions: 5 µM; treatment time 24 h; reporter: 7TFP
# Summary of the method: as §1
# SW480 [4] = assay: as above; conditions: 5 µM; treatment time 24 h; reporter: 7TFP
# Summary of the method: as §1
Compound,cell viability (DLD1 [1]),cell viability (HCT116),cell viability (SW480 [2]),TCF/Wnt firefly luciferase reporter signal (DLD1 [3]),TCF/Wnt firefly luciferase reporter signal (SW480 [4])
CCOC(=O)c1c(C)cc(O)c(C=O)c1O,0.945 ± 0.05,1.08 ± 0.014,0.9445 ± 0.005,0.865 ± 0.11,0.861 ± 0.11
COc1ccc2c(c1)OCC(Cc1ccc(OC)c(OC(C)=O)c1)C2=O (stereo not given),1.025 ± 0.0071,0.919 ± 0.059,1.03,0.969 ± 0.12,0.858 ± 0.18
CCOC(=O)Nc1nc2ccccc2[nH]1,1.03 ± 0.028,0.887 ± 0.016,1.06 ± 0.035,0.971 ± 0.056,0.959 ± 0.0057
CCCCCCCCCCCC[C@H](O)[C@@H]1CC[C@@H]([C@@H](O)CCCCCCCC(=O)CC[C@@H](O)CC2=C[C@H](C)OC2=O)O1 [annocherin],0.904 ± 0.09,0.871 ± 0.082,0.921 ± 0.093,0.843 ± 0.12,0.855 ± 0.32
CC=CC(=O)N(CC)c1ccccc1C,0.931 ± 0.093,1.05 ± 0.028,1.01 ± 0.021,0.953 ± 0.081,0.8525 ± 0.0078
Cc1ccc(-c2cc(C(F)(F)F)nn2-c2ccc(S(N)(=O)=O)cc2)cc1,0.972 ± 0.097,1.02 ± 0.087,0.987 ± 0.047,0.919 ± 0.013,0.947 ± 0.04
COc1cc(O)c(C(C)=O)c(OC)c1,1.12 ± 0.11,1.03 ± 0.059,1.055 ± 0.0071,0.978 ± 0.19,0.983 ± 0.11
"CC1=CC(=O)CC(C)(C)C1(O)/C=C/C(C)=C\C(=O)O (mixture of isomers) [ABSCISIC ACID (cis,trans; )]",1.05 ± 0.021,1.1 ± 0.021,1.03 ± 0.064,1.08 ± 0.092,1.18 ± 0.13
CC(=O)O[C@@H]1C[C@H]2C(C)(C)C(=O)C=C[C@]2(C)[C@H]2CC[C@@]3(C)[C@H](c4ccoc4)OC(=O)[C@H]4O[C@]43[C@@]21C,1.01 ± 0.025,1.07 ± 0.042,0.97 ± 0.018,1.19 ± 0.05,1.11 ± 0.028
CC1(C)Oc2ccc3ccc(=O)oc3c2CC1O (stereo not given),0.993 ± 0.011,1.01 ± 0.042,1.07 ± 0.021,0.996 ± 0.19,0.791 ± 0.089
O=c1cc(-c2ccc(O)cc2)oc2cc(O)ccc12,1.06 ± 0.13,0.987 ± 0.1,0.987 ± 0.033,0.92 ± 0.11,1.04 ± 0.028
COc1ccc(-c2cc(=O)c3ccccc3o2)cc1OC,1.07 ± 0.05,1.01,1.06 ± 0.057,0.906 ± 0.0099,1.03 ± 0.035
CC[C@H]1OC(=O)[C@H](C)[C@@H](O[C@H]2C[C@@](C)(OC)[C@@H](O)[C@H](C)O2)[C@H](C)[C@@H](O[C@@H]2O[C@H](C)C[C@H](N(C)C)[C@H]2O)[C@](C)(OC)C[C@@H](C)C(=O)[C@H](C)[C@@H](O)[C@]1(C)O,0.858 ± 0.099,0.931 ± 0.0071,1.05 ± 0.042,0.996 ± 0.021,1.125 ± 0.0071
Cc1ccccc1C(OCCN(C)C)c1ccccc1 (stereo not given),1.07 ± 0.13,0.894 ± 0.15,1.01 ± 0.039,1.085 ± 0.0071,1.12 ± 0.085
CN(C)c1nc(N(C)C)nc(N(C)C)n1,0.976 ± 0.076,0.97 ± 0.057,1.05,1.03 ± 0.035,1.01 ± 0.09
FC(F)(F)C(Cl)Br (stereo not given),0.964 ± 0.035,0.898 ± 0.011,0.9715 ± 0.0035,1.02 ± 0.028,1.1 ± 0.092
O=C1c2cccc(O)c2C(=O)c2c(O)cccc21,0.96 ± 0.013,0.923 ± 0.12,0.992 ± 0.054,0.958 ± 0.12,1 ± 0.051
CNC(=C[N+](=O)[O-])NCCSCc1ccc(CN(C)C)o1,0.892 ± 0.018,0.983 ± 0.024,0.974 ± 0.011,0.998 ± 0.017,0.953 ± 0.016
Clc1ccccc1C(c1ccccc1)(c1ccccc1)n1ccnc1,1.05 ± 0.089,1 ± 0.11,0.956 ± 0.0042,0.938 ± 0.086,1.08 ± 0.014
CC(C)NCC(O)c1ccc2ccccc2c1 (stereo not given),0.986 ± 0.035,1.01 ± 0.042,0.977 ± 0.0042,0.962 ± 0.097,1 ± 0.069
CCOC(=O)CCCCCCCCCCCCC1C=CCC1 (stereo not given),0.9375 ± 0.005,0.949 ± 0.07,0.965 ± 0.05,0.869 ± 0.034,0.873 ± 0.073
C[N+](C)(C)CC(O)CC(=O)[O-] (stereo not given),0.976 ± 0.03,1.07 ± 0.14,0.9395 ± 0.00071,1.14 ± 0.014,0.902 ± 0.1
COc1cc(NS(=O)(=O)c2ccc(N)cc2)nc(OC)n1,0.9765 ± 0.0092,0.924 ± 0.031,0.956 ± 0.063,0.895 ± 0.28,0.8105 ± 0.0064
Cc1cc(O)c(C)c(O)c1C(=O)O,1 ± 0.05,0.927 ± 0.0085,0.996 ± 0.021,0.792 ± 0.36,0.949 ± 0.23
CCCCCCc1ccc(O)cc1O.Nc1c2ccccc2nc2ccccc12,1.03 ± 0.056,0.829 ± 0.0071,1.1 ± 0.057,1.98 ± 0.34,0.848 ± 0.045
CC(C)(C)NC[C@H](O)c1ccc(O)c(CO)c1,1.01 ± 0.13,0.93 ± 0.061,0.972 ± 0.069,1.02,1.07 ± 0.092
c1ccc2c(c1)CN1CCCC1=N2,1.03 ± 0.028,1.09 ± 0.24,0.998 ± 0.032,0.935 ± 0.15,0.944 ± 0.064
COc1cc2oc3cc(OC)c(OC)c(CC=C(C)C)c3c(=O)c2c(O)c1CC=C(C)C,1.08 ± 0.16,1 ± 0.078,1.02 ± 0.054,1.1 ± 0.19,0.968 ± 0.046
